The text below walks through data of PubChem BioAssay (Tox21).

A number with no mark means an inactive call. Inconclusive results are not listed. The source made the active and inactive calls. Unless noted, calls come from the whole dose curve; as a rule, active = well fitted curve in the direction sought with a large enough effect in the repeat runs; inconclusive = weak or mixed curves; inactive = no such curve, though single readings can be large; an effect the other way counts as inactive or inconclusive.

Assay [1] in a line: qHTS assay to identify small molecule antagonists of the estrogen receptor alpha (ER-alpha) signaling pathway using the BG1 cell line in the presence of 0.1 nM 17-beta-estradiol - cell viability counter screen (AID 1259241). Note: nearly all actives have a fitted effect of over 40% in size. Note: potency is the fitted concentration of half-maximal effect. Summed up:
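Following 5 days in phenol red-free medium with charcoal-stripped serum, VM7Luc4E2 cells received test compounds alongside 0.1 nM 17beta-estradiol (final) at 37C for 22 hr. Live cells were then quantified via protease-substrate fluorescence.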
In general terms: Quantitative high-throughput screening tests each substance at several concentrations.

The nature of assay [2]: qHTS assay to identify small molecule antagonists of the androgen receptor (AR) signaling pathway using the MDA cell line in the presence of 0.5 nM R1881 - cell viability counter screen (AID 1259242). Note: nearly all actives have a fitted effect of over 45% in size. Note: potency is the fitted concentration of half-maximal effect. Put shortly:
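Viability of MDA-kb2 cells was multiplexed with the luciferase AR readout; after 16 hr with compounds and R1881 at 0.5 nM final, CellTiter-Fluor fluorescence was recorded.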

The target of assay [3] is Estrogen receptor (Homo sapiens) (UniProt P03372). Kind of assay: qHTS assay to identify small molecule antagonists of the estrogen receptor alpha (ER-alpha) signaling pathway using the BG1 cell line in the presence of 0.1 nM 17-beta-estradiol (AID 1259244). Note: nearly all actives have a fitted effect of over 50% in size. Note: potency is the fitted concentration of half-maximal effect. Summed up:
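Estradiol at 0.1 nM (final) stimulates the endogenous ER-alpha of VM7Luc4E2 cells carrying an ERE-driven luciferase; compounds are co-incubated 22 h at 37C and luciferase output quantified by luminescence.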

Assay [4] can be described thus: qHTS assay to identify small molecule phospholipidosis (PLD) inducers (AID 1259344; active = well fitted curve in the direction sought with a large enough effect; an effect the other way counts as inactive or inconclusive; note: potency is the fitted concentration of half-maximal effect). Put shortly:
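Phospholipidosis is scored by imaging LipidTOX-stained pits in HepG2 cells exposed to compound for 24 h at 37 C; pit counts and integrated intensities per well and per cell serve as outputs.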

A short description of assay [5]: qHTS assay to identify small molecule HDAC inhibitors (AID 1259364).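 Note: wild-type HCT-116 cells with endogenous class I/II HDAC activity; top concentration of the series differs between compounds; nearly all actives have a fitted effect of over 45% in size.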 Summed up: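 Read-out: luminescence of HDAC-Glo I/II reagent, 30 min RT, reflecting class I/II deacetylase activity in whole HCT-116 cells pre-exposed 2 h to DMSO-dissolved compounds.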
A short description of assay [6]: qHTS assay to identify small molecule HDAC inhibitors - cell viability counter screen (AID 1259365). Note: series mostly up to about 92 µM; nearly all actives have a fitted effect of over 50% in size. Put shortly:
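HCT-116 wild-type, overnight attachment; 2hr drug exposure, 37C; CellTiter-Glo luminescent ATP readout after 30min RT.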

A short description of assay [7]: qHTS assay to identify small molecule agonists of the sonic hedgehog signaling (Shh) pathway - cell viability counter screen (AID 1259366). Note: nearly all actives have a fitted effect of over 50% in size. Note: potency is the fitted concentration of half-maximal effect. Put shortly: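 Compounds in DMSO were pin-transferred onto 3T3 Gli1-Luc cells that had settled 4hr; plates then stood 24hr at 37C and 5% CO2. One hour before the end, CellTiter-Fluor was added and fluorescence recorded.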
A short description of assay [8]: qHTS assay to identify small molecule antagonists of the sonic hedgehog signaling (Shh) pathway - cell viability counter screen (AID 1259367). Note: nearly all actives have a fitted effect of over 55% in size. Note: potency is the fitted concentration of half-maximal effect. Put shortly: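 Cells: 3T3 Gli1-Luc, 2,000/well, 4 hr pre-incubation. Compounds in DMSO, then conditioned medium. Incubation 24 hr, 37C, 5% CO2. CellTiter-Fluor at 23 hr, 1 hr, fluorescence.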
The nature of assay [9]: qHTS assay to identify small molecule agonists of the sonic hedgehog signaling (Shh) pathway (AID 1259368; calls by dose curve;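 note: NIH/3T3-derived 3T3Gli1-Luc cells carrying a stable Gli1-driven firefly luciferase reporter; series mostly up to about 92 µM; nearly all actives have a fitted effect of over 15% in size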). Summed up: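 A Gli1 transcriptional response element controlled firefly luciferase in 3T3Gli1-Luc cells. Compounds and a positive control were added 4 hr after plating, and cells were incubated a further 24 hr at 37 C before luminescence detection.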
For assay [10], the target named is Androgen receptor (Homo sapiens) (UniProt P10275). Kind of assay: qHTS assay to identify small molecule antagonists of the androgen receptor (AR) signaling pathway using the MDA cell line in the presence of 0.5 nM R1881 (AID 1259243). Note: nearly all actives have a fitted effect of over 50% in size. Note: potency is the fitted concentration of half-maximal effect. Put shortly: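 Reporter cells cultured without CO2 receive test chemicals, then 0.5 nM R1881 final; after 16 hr at 37C, ONE-Glo is added and light output recorded.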
% is set by controls: 0 for no effect and ±100 for the full control effect.

Androgen receptor (Homo sapiens), sequence (P10275 whole entry, looked up): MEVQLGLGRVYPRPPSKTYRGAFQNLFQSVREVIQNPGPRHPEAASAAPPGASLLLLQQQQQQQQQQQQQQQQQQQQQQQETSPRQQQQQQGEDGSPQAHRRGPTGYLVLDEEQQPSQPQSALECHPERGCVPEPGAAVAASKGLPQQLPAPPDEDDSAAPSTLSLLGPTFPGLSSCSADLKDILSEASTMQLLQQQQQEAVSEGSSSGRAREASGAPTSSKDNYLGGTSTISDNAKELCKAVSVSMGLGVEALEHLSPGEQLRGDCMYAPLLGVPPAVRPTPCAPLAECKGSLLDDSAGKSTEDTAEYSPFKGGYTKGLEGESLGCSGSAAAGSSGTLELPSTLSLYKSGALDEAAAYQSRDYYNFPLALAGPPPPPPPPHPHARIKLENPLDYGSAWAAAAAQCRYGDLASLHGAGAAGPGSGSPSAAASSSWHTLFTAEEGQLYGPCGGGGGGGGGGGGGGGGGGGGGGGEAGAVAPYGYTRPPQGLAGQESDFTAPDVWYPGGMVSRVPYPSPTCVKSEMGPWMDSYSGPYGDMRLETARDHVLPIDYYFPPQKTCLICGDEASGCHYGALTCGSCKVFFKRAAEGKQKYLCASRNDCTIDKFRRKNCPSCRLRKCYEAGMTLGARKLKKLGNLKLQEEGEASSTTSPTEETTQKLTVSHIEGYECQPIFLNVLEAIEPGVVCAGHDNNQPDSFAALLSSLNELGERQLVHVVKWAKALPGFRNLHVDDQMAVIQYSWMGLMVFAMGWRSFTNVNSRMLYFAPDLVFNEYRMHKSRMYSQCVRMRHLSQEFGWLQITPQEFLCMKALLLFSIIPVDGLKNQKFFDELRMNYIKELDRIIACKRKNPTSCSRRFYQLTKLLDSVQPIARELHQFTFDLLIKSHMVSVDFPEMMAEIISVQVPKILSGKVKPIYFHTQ
Estrogen receptor (Homo sapiens), sequence (P03372 whole entry, looked up): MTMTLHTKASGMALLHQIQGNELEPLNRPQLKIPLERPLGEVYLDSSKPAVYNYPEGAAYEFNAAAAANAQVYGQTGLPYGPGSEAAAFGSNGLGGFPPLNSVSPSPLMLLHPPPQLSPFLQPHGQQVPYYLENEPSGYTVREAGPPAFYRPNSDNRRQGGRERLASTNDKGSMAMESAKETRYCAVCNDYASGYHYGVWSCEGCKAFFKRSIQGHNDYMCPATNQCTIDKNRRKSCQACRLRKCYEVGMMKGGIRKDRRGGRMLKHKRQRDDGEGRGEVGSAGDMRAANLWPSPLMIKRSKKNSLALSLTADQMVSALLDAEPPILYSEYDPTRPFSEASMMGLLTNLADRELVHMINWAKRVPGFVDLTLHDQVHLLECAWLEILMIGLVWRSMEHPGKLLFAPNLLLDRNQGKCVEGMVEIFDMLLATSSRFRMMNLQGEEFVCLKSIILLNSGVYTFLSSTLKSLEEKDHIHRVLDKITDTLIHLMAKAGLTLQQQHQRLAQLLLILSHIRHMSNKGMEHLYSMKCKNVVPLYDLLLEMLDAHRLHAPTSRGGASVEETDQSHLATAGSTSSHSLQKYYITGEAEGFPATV

On to `CCOCCOC(C)=O`, for which the Potency entry in assay [1], in [2], in [3], in [4], in [5] and in assay [6] was “inactive” throughout. For the same molecule, the Potency entry in [7], in [8] and in [9] was “inactive” throughout.
On to `CCC(C)(C)C(=O)OC1=C(c2ccc(Cl)cc2Cl)C(=O)OC12CCCCC2`, for which the Potency entry in assay [1], in [2], in [10], in assay [5], in assay [6] and in [7] was “inactive” each time. The Potency entry in [8] and in assay [9] was “inactive” in each case.
On to `CC(C)N1C(=O)N(c2ccccc2)CSC1=NC(C)(C)C`, for which the Potency entry in assay [1], in assay [2], in assay [5], in [6], in assay [7] and in assay [8] was “inactive” each time. For the same molecule, the Potency result in assay [9] is “inactive”. Moreover, the Potency in [10] is 54.5 µM (active).
As for `C[C@]12CC[C@H](O)C[C@H]1CC[C@@H]1[C@@H]2C[C@@H](O)[C@]2(C)[C@@H](C3=CC(=O)OC3)CC[C@]12O`, the Potency entry in assay [1], in assay [2], in assay [10], in [5], in assay [6] and in [7] was “inactive” in each case. In addition, the Potency result in assay [8] and in assay [9] was “inactive” each time.
Take `CC(C)C(=O)Cl`: the Potency result in assay [1], in assay [2], in [10], in assay [5], in assay [6] and in assay [7] was “inactive” in each case. Moreover, the Potency entry in assay [8] and in [9] was “inactive” in each case.
As for `Clc1ccc(Oc2ccccc2)cc1`, the Potency entry in [1], in assay [2], in [10], in [5], in assay [6] and in assay [7] was “inactive” throughout. Moreover, the Potency entry in [8] and in [9] was “inactive” throughout.
`C[C@@H]1O[C@@H](O[C@@H]2C=C3CC[C@@H]4[C@H](CC[C@]5(C)[C@@H](c6ccc(=O)oc6)CC[C@]45O)[C@@]3(C)CC2)[C@H](O)[C@H](O)[C@H]1O`: the Potency result in assay [1], in [2], in [10], in assay [5], in [6] and in [7] was “inactive” in each case. The Potency entry in assay [8] is “inactive”.
Take `C[C@@H]1O[C@@H](O[C@H]2C[C@@H](O)[C@]3(CO)[C@H]4[C@H](O)C[C@]5(C)[C@@H](C6=CC(=O)OC6)CC[C@]5(O)[C@@H]4CC[C@]3(O)C2)[C@H](O)[C@H](O)[C@H]1O`: the Potency result in [1], in assay [2], in assay [10], in assay [4], in assay [5] and in assay [6] was “inactive” each time. The Potency entry in [7], in assay [8] and in assay [9] was “inactive” throughout.
Consider `CC(C)(O)c1cnn2c(-c3ccc(F)c(-c4c(F)cccc4C#N)c3)cnc2n1`, for which the Potency entry in assay [1], in assay [2], in assay [5], in assay [6] and in assay [9] was “inactive” each time. Moreover, the Potency in assay [10] is 61.1 µM (active).
Turning to `COC12CC[C@@]3(C[C@@H]1C(C)(O)C(C)(C)C)[C@H]1Cc4ccc(O)c5c4[C@@]3(CCN1CC1CC1)[C@H]2O5` (stereo partly specified), the Potency is 60.7 µM (active) in assay [1]; 54.1 µM (active) in [2]; 24.2 µM (active) in assay [3]; 24.2 µM (active) in assay [7]; 17.1 µM (active) in assay [8]. Also, the Potency result in assay [4], in assay [5], in assay [6] and in assay [9] was “inactive” in each case.
Take `N#CCCSCCC#N`: the Potency entry in assay [1], in [2], in assay [10], in assay [5], in [6] and in assay [7] was “inactive” throughout. Also, the Potency entry in [8] and in assay [9] was “inactive” in each case.
Turning to `C[C@H]1O[C@@H](O[C@H]2[C@@H](O)C[C@H](O[C@H]3[C@@H](O)C[C@H](O[C@H]4CC[C@@]5(C)[C@H](CC[C@@H]6[C@@H]5CC[C@]5(C)[C@@H](C7=CC(=O)OC7)CC[C@]65O)C4)O[C@@H]3C)O[C@@H]2C)C[C@H](O)[C@@H]1O`, the Potency entry in assay [1], in assay [2], in assay [10], in [5], in assay [6] and in assay [7] was “inactive” each time. Besides, the Potency result in [8] and in assay [9] was “inactive” throughout. Besides, the Potency in [4] is 2 µM (active).
Regarding `O=C(CCl)Nc1ccccc1`, the Potency in [1] is 61.1 µM (active); in [2] it was 61.1 µM (active); in assay [10] it was 48.6 µM (active); in assay [7], 12.2 µM (active); in assay [8], 27.3 µM (active). The Potency entry in [5], in [6] and in [9] was “inactive” throughout.
With `C[CH2][Hg][N]1C(=O)C2C(C1=O)C1(Cl)C(Cl)=C(Cl)C2(Cl)C1(Cl)Cl` (stereo unspecified), the Potency in assay [1] is 13 µM (active); in assay [2], 13 µM (active); in [10] it was 7.3 µM (active); in assay [7] it was 7.3 µM (active). Besides, in assay [6], the activity change, negative = cytotoxicity is -3.87% [at 19 µM]. In addition, the activity change in [9] is -11.5% [at 18.9 µM, active compounds read high].
For the molecule `[Cl][Sn]([c]1ccccc1)([c]1ccccc1)[c]1ccccc1`, the Potency was 4.11 µM (active) in assay [1]; 1.64 µM (active) in [2]; 0.82 µM (active) in assay [10]; 0.231 µM (active) in assay [7]; 0.366 µM (active) in assay [8]. In [5], the activity change, negative = inhibition was -5.43% [at 19 µM]. Also, in assay [6], the activity change, negative = cytotoxicity was 26.2% [at 19 µM]. Also, the activity change in [9] is -11.2% [at 18.9 µM, active compounds read high].
`CCC(C)c1cc([N+](=O)[O-])cc([N+](=O)[O-])c1OC(=O)C=C(C)C` (stereo unspecified): the figures for the Potency in assay [1], in assay [2] and in assay [10] were 61.1 µM (active), 61.1 µM (active) and 54.5 µM (active), respectively. Further, the Potency result in assay [5], in assay [6] and in [9] was “inactive” each time.
On to `CCCSP(=O)(OCC)SCCC`, for which the Potency result in [1], in [2], in [10], in assay [4], in assay [5] and in [6] was “inactive” throughout. The Potency entry in [7], in assay [8] and in assay [9] was “inactive” in each case.
As for `Cc1ccc(C(=O)Cl)cc1`, the Potency result in [1], in assay [2], in assay [10], in [5], in assay [6] and in assay [7] was “inactive” each time. In assay [8], the Potency result is “inactive”.
